Measurements as given in PubChem BioAssay.

test system: Wnt5a (protein binding on small-molecule microarray); assay: small molecules binding Wnt5a protein – biophysical, small-molecule microarray, 635/667 nm fluorescence, primary screen (AID 1142); details: 635 nm fluorescence, higher = more signal;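 further: fluorescence read at 667 nm with signal to noise per printed feature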

| Compound | composite z-score |
| --- | --- |
| C=C(COC)/C(=C/C[C@@H](OC(C)=O)c1cccc(OCCO)c1)c1cc(C(=O)OC)ccc1OC | 0.0467 |
| COCC(=C=CC[C@H](O)c1ccc(OCCO)cc1)C[C@H](O)c1ccccn1 | -0.0253 |
| CCOC(=O)[C@H]1C/C=C/C[C@H](C(=O)OCC)C(=O)O[C@H]2[C@@H](OC)O[C@H](CO)[C@@H](OC(=O)Nc3ccc(Br)cc3)[C@@H]2OC1=O | 0.172 |
| CCN1C(C)=C(C(=O)OC)[C@@H](c2ccccc2)N2C(=O)[C@@]3(C(=O)OC)O[C@@]12[C@@H]1C(=O)N(c2ccccc2)C(=O)[C@@H]13 | 0.313 |
| CC(C)N1CC=CC23O[C@@H]4/C=C\CCCOC(=O)C4[C@H]2C(=O)N(CCCCCO)[C@@H]3C1=O (stereo partly specified) | -0.22 |
| C=C(COC)/C(=C/C[C@H](OC(C)=O)c1ccc(OCCO)cc1)c1cnc2ccccc2c1 | 0.248 |
| COCCOC(=O)N1C(=O)[C@@]2(c3cc(C#CCNC(N)=O)ccc31)[C@H](c1ccc(OCCO)cc1)N1[C@H](c3ccccc3)[C@H](c3ccccc3)OC(=O)[C@H]1[C@@H]2C(=O)N1CCCCCCC1 | 0.148 |
| CO[C@H]1COC(=O)[C@@H](OCc2ccccc2)C=C[C@H](C)[C@@H](OC)COC(=O)[C@H](OCc2ccccc2)C=C[C@@H]1C | -0.115 |
| NC(=O)NCC#Cc1ccc2c(c1)[C@]1(C(=O)N2)[C@H](C(=O)N2CCCCCCC2)[C@H]2C(=O)O[C@H](c3ccccc3)[C@H](c3ccccc3)N2[C@@H]1c1ccccc1OCCO | 1.58 |
| COCCCNC(=O)[C@@]1(Sc2ccc(C)cc2)CC(=O)N(Cc2cc(C(F)(F)F)cc(C(F)(F)F)c2)[C@@H]1c1ccc(CO)cc1I | -0.265 |
| C=CCC1=C[C@H]2[C@H]([C@@H]3C=C[C@]2(CC=C)C(=O)[C@]32CO2)[C@@]2(CO2)C1=O | 0.123 |
| O=C(NCc1ccccc1)[C@@]1(CCS(=O)(=O)c2ccccc2)COC(c2ccc(OCCCO)cc2)=N1 | 0.23 |
| C=CCNC(=O)[C@H]1[C@@H]2C(=O)O[C@@H](c3ccccc3)[C@@H](c3ccccc3)N2[C@@H](c2ccccc2OCCO)[C@]12C(=O)N(C(=O)OCCOC)c1ccc(C#CCNC(N)=O)cc12 | -0.0103 |
| CCCCO[C@H]1C[C@H]2C(Br)=C[C@@]1(CO)C(=O)[C@]21CO1 | -0.112 |
| CN1CCC(CCCO)=CC1C1CC1 (stereo unspecified) | 0.0651 |
| COc1ccc(CCNC(=O)[C@@]2(c3ccc([N+](=O)[O-])cc3)CC(=O)N(C(C)C)[C@@H]2c2ccc(CO)cc2)cc1 | -0.326 |
| Cc1ccc(S[C@]2(C(=O)O)CC(=O)N(Cc3ccccc3)[C@@H]2c2ccc(CO)cc2)cc1 | 0.0167 |
| C=CCc1cccc([C@@H]2[C@@H](C)CC[C@H]3C(=O)N4[C@H](c5cccc(CC=C)c5)[C@@H](C)CC[C@H]4C(=O)N23)c1 | 0.205 |
| COc1ccc([Si](C)(C)[C@H]2[C@H](CCO)O[C@@]3(C(=O)N(Cc4ccc(N5CCCCC5=O)cc4)c4ccccc43)[C@@H]2C)cc1 | -0.0939 |
| CCCNC(=O)[C@@]1(Sc2ccc(C)cc2)CC(=O)N(Cc2ccccc2Cl)[C@@H]1c1ccc(CO)cc1 | 0.222 |
| CO[C@H]1COC(=O)[C@H](CCSC)NC(=O)CC=C[C@@H](C)COC(=O)[C@@H](OCc2ccccc2)C=C[C@@H]1C | 0.156 |
| C[C@@H]1CC[C@H]2C(=O)N3[C@@H](CC[C@@H](C)[C@@H]3c3cccc(N4CCOCC4)c3)C(=O)N2[C@H]1c1cccc(N2CCOCC2)c1 | -0.0915 |
| CO[C@]12C=C(Br)[C@@H](C[C@@H]1c1ccccc1)[C@@]1(CO1)C2=O | -0.002 |
| C=CCC(OC(C)=O)[C@@H]1[C@@H](N(Cc2ccc(-c3ccccc3)cc2)C(=O)c2ccc(C)cc2)c2cc(OCCCO)ccc2N1C(=O)c1ccc(-c2ccccc2)cc1 (stereo partly specified) | 0.504 |
| CC(=O)NCCCC[C@@H]1NC(=O)[C@@H]2C[C@H](C(=O)NCCCCCCN(C)C)[C@H](c3ccc(O)cc3)N2C1=O | 0.336 |
| O=C1c2ccccc2[C@](Cc2ccccc2I)(C(=O)NCc2ccccc2)[C@H](c2ccc(CO)cc2)N1Cc1ccccc1C(F)(F)F | -0.246 |
